Caspase-7 inhib: allosteric or competitive inhibitors of human caspase-7; hit rate 0.02% among 75,000; AID 889; P55210; recombinant caspase-7, Ac-DEVD-AFC fluorescence rate; Potency, µM (doses to about 57.5 µM), for the others: at the top dose activity change, negative = inhibition, actives largely listed as inhibitors; active = well fitted inhibition curve with a large enough effect in the main read-out, with a control signal flat, not every such curve was filed as active; note: % of control where 0% means no effect
Caspase-1 inhib: caspase-1 (human) inhibition, allosteric or competitive. hit rate 0.03% among 75,000. Caspase-1 enzyme, Ac-WEHD-AFC fluorogenic rate. Potency, µM (doses to about 57.5 µM), inactives show at the highest dose activity change, negative = inhibition, hits mostly inhibitors. P29466;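 note: plate controls were vehicle for no effect and no substrate for full effect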
FLuc inh: firefly luciferase inhibition; P08659; Potency, µM (series often up to 57.1 µM), inactives show at the highest dose activity change, negative = inhibition, most hits filed as inhibitors; purified firefly luciferase, luminescence, 8 min; AID 411; hit rate 2.2% among 72,000; note: % is set by controls: 0 for no effect and ±100 for the full control effect; nearly all actives have a fitted effect of over 40% in size
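Inhibition of light generation by firefly luciferase from ATP and luciferin was profiled with concentration-response curves per sample, ATP held at 10 uM within the enzyme's linear range. Plates were read by luminescence after an 8-minute ambient incubation.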
Tau fil binding: tau filament binding; P10636; recombinant tau filaments, thioflavin S fluorescence, 15 h; filaments grown with octadecylsulfate alongside compound; Potency, µM (top dose mostly 57.1 µM), without a hit: at the top dose activity change, negative = inhibition; hit rate 2% among 71,000;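 note: % is set by controls: 0 for no effect and ±100 for the full control effect; actives lower thioflavin S fluorescence by blocking filaments or displacing dye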
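Tau 2 uM in ThS buffer dispensed; compound added; 60 uM ODS added (finals 1 uM tau, 30 uM ODS); 15 h 37 C; fluor ex450/em510.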
* hit, by the source's call; . = no result shown. Compounds with a hit are over-represented: about 4% of the library has one in this group of screens. Unless noted, calls come from the whole dose curve; as a rule, active = well fitted curve in the direction sought with a large enough effect; inconclusive = small, poorly fitted or top-dose-only effect, or another doubt; inactive = no such curve, though single readings can be large; an effect the other way counts as inactive or inconclusive. Potency is the fitted concentration of half-maximal effect.

SMILES	Caspase-7 inhib	Caspase-1 inhib	FLuc inh	Tau fil binding
N[C@@H](CCCCP(=O)(O)O)C(=O)O	1%	2%	0%	-21%
CCCCCCC[n+]1ccc(-c2cc[n+](CCCCCCC)cc2)cc1	2%	0%	0%	16µM*
CCC1C(=O)OCC1Cc1cncn1C (configuration not stated)	0%	1%	-4%	40µM*
CC1(C)C(O)CC(O)[C@]2(C)C1CC(=O)[C@]1(C)C2CC[C@@]2(C)C(c3ccoc3)OC(=O)C3OC321 (some centres not stated)	1%	1%	.	.
COc1ccccc1N1CCN(Cc2ccccc2Cl)CC1	-1%	-5%	.	.
